The values that follow come from PubChem BioAssay (NCATS).

Experiment [1] in a line: qHTS Screen of the MIPE 4.0 Collection Against Ewings Sarcoma (RDES) (AID 1259252). Note: nearly all actives have a fitted effect of over 35% in size. Note: potency is the fitted concentration of half-maximal effect. An outline of the steps:
(§1)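 Dose series incubated 48 h with cells in RPMI plus 5% FBS, glutamine and penicillin/streptomycin; cell viability then quantified via CellTiter-Glo.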

Experiment [2] in a line: qHTS Screen of the MIPE 4.0 Collection Against Ewings Sarcoma (TC71) (AID 1259253). Note: nearly all actives have a fitted effect of over 40% in size. Note: potency is the fitted concentration of half-maximal effect. An outline of the steps: as §1
Experiment [3] can be described thus: qHTS Screen of the MIPE 4.0 Collection Against Ewings Sarcoma (EW8) (AID 1259255). Note: nearly all actives have a fitted effect of over 35% in size. Note: potency is the fitted concentration of half-maximal effect. An outline of the steps: as §1
A short description of experiment [4]: qHTS Screen of the MIPE 4.0 Collection Against Ewings Sarcoma (TC32) (AID 1259256). Note: nearly all actives have a fitted effect of over 45% in size. Note: potency is the fitted concentration of half-maximal effect. An outline of the steps:
as §1

The nature of experiment [5]: Identifying Small Molecule Inhibitors of Pancreatic Cancer Stem Cells (A2780, Spheroid) (AID 1259357). Note: potency is the fitted concentration of half-maximal effect.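 Note: spheroids pre-formed over 14 days in stem cell medium on hydrogel; compound exposure lasted 48 h before the ATP luminescence read.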 The note with it: Potency: A2780 spheroid viability. An outline of the steps: (§2)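 Spheroids grown 14 days in stem cell media on nonadherent hydrogel before screening; cells attached 4 h, then compound exposure 48 h at 37C, 5% CO2. CellTiter-Glo luminescence normalized to DMSO (no inhibition) and no-cell wells (full inhibition).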

Experiment [6] is described as follows: Identifying Small Molecule Inhibitors of Pancreatic Cancer Stem Cells (Panc1, Spheroid) (AID 1259359).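 Note: potency is the fitted concentration of half-maximal effect; compound exposure lasted 48 h before reading.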 An outline of the steps:
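After a 4 h attachment period, compounds were pinned into wells and cultures held 48 h under standard incubator conditions. Viability was then measured as CellTiter-Glo luminescence following 10 min at room temperature.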

Experiment [7] is described as follows: Identifying Small Molecule Inhibitors of Pancreatic Cancer Stem Cells (A278, Adherent) (AID 1259361). Note: nearly all actives have a fitted effect of over 35% in size. An outline of the steps: (§3)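 Endpoint: ATP-based luminescence, 48 h drug exposure. Bortezomib at 9.2 uM final as full-kill control; DMSO vehicle as negative control; activity normalized between vehicle and cell-free wells.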
Experiment [8] in a line: P-glycoprotein substrates identified in KB-3-1 adenocarcinoma cell line, qHTS therapeutic library screen (AID 1346986). Note: nearly all actives have a fitted effect of over 60% in size.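 Note: potency is the fitted concentration of half-maximal effect; potency is for cytotoxicity meaning loss of cell viability.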 An outline of the steps: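 Compounds were tested in dose-response against KB-3-1 and KB-8-5-11 cells at 37 degree C for 72 h, and viability was measured by luminescence. AC50 values came from curve fitting with class-based activity calls.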
Experiment [9] can be described thus: P-glycoprotein substrates identified in KB-8-5-11 adenocarcinoma cell line, qHTS therapeutic library screen (AID 1346987). Note: nearly all actives have a fitted effect of over 65% in size. Note: potency is the fitted concentration of half-maximal effect. An outline of the steps:
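P-gp-mediated resistance screen: KB-8-5-11 cells treated 72 h with compounds in dose-response. CellTiter-Glo viability.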

A short description of experiment [10]: NS1 protein of Zika virus - qHTS assay to identify small molecule inhibitors in human HEK 293 cells (AID 1347053). Note: nearly all actives have a fitted effect of over 55% in size. Note: potency is the fitted concentration of half-maximal effect. An outline of the steps:
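HEK 293 cells pretreated with compound for 1 h, then infected with ZIKV MR766 (MOI 0.5) for 24 h at 37 C. NS1 detected by TR-FRET with two anti-NS1 antibodies; normalized to uninfected (0%) and infected (100%) wells.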

Experiment [11] in a line: Identifying Small Molecule Inhibitors of Pancreatic Cancer Stem Cells (SN12C, Adherent) (AID 1259358).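 Note: cell survival measured after 48 h of compound exposure.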 Note: potency is the fitted concentration of half-maximal effect. An outline of the steps:
as §3

Experiment [12] is described as follows: Identifying Small Molecule Inhibitors of Pancreatic Cancer Stem Cells (SN12C, Spheroid) (AID 1259360). Note: potency is the fitted concentration of half-maximal effect. The following applies: Potency: SN12C spheroid viability. An outline of the steps:
as §2

A short description of experiment [13]: Identifying Small Molecule Inhibitors of Pancreatic Cancer Stem Cells (Panc1, Adherent) (AID 1259362). Note: potency is the fitted concentration of half-maximal effect. The note with it: Potency: viability. An outline of the steps:
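Pre-formed 14-day tumor spheroids or adherent cells dosed and incubated 48 h, 37C, 5% CO2. Viability assessed by CellTiter-Glo.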

Where “and” joins values, the source holds several entries; their conditions need not be identical. Equal values may be shown once. Records with an inconclusive call do not appear. The source holds several records for some structures; these can differ, active in one and inactive in another. Calls of active or inactive are those of the source. Calls come from the whole dose curve; as a rule, active = well fitted curve in the direction sought with a large enough effect; inconclusive = small, poorly fitted or top-dose-only effect, or another doubt; inactive = no such curve, though single readings can be large; an effect the other way counts as inactive or inconclusive.

Take `Cc1nc2cnc3ccc(C#Cc4cccnc4)cc3c2n1-c1ccc(C(C)(C)C#N)cc1`: the Potency is 0.132 µM (active) in experiment [1]; 0.132 µM (active) in experiment [2]; 0.118 µM (active) in [3]; 0.105 µM (active) in experiment [4]; 1.87 µM (active) in experiment [5]; 18.7 µM (active) in experiment [6]. Besides, the Potency in [9] is 37.2 nM (active) and inactive; in experiment [10], 0.935 µM (active). The IC50 (viability decrease) in [7] was 0.187 µM (active). Further, the Potency entry in experiment [8] was “inactive”.

For `Nc1ccccc1NC(=O)c1ccc(CNC(=O)OCc2cccnc2)cc1`, the Potency in [1] was 9.35 µM (active); in experiment [2], 2.35 µM (active); in [3] it was 2.35 µM (active); in [4] it was 1.66 µM (active); in experiment [9], 11.8 µM (active) and 9.2 µM (active). For the same molecule, the Potency result in experiment [11], in experiment [12] and in experiment [10] was “inactive” each time. Moreover, in [7], the IC50 (viability decrease) entry is “inactive”.

As for `C1Cc2[nH]nc(-c3nn[nH]n3)c2C1`, the Potency result in experiment [1], in experiment [2], in [3], in [4], in experiment [11] and in experiment [12] was “inactive” each time. Moreover, the Potency result in experiment [8], in [9] and in experiment [10] was “inactive” each time. The IC50 (viability decrease) entry in [7] is “inactive”.

As for `Cc1[nH]c2ccccc2c1CCNCc1ccc(C=CC(=O)NO)cc1`, the Potency in experiment [1] is 0.0935 µM (active); in [2], 0.0833 µM (active); in experiment [3], 0.0935 µM (active); in experiment [4] it was 0.0469 µM (active); in [11] it was 0.235 µM (active); in experiment [6], 0.59 µM (active). Further, the Potency in experiment [13] is 0.148 µM (active); in experiment [9] it was 0.935 µM (active). Moreover, the IC50 (viability decrease) in [7] was 0.118 µM (active).

`COc1cc2ncnc(Nc3ccc(F)c(Cl)c3)c2cc1NC(=O)C=CCN1CCCCC1`: the Potency in experiment [1] was 16.6 µM (active); in experiment [2], 2.09 µM (active); in experiment [3] it was 4.69 µM (active); in experiment [4], 2.96 µM (active); in experiment [11] it was 20.9 µM (active); in experiment [6] it was 23.5 µM (active). Also, in experiment [12], the Potency was 29.6 µM (active). The IC50 (viability decrease) in experiment [7] is 16.6 µM (active). Further, the Potency entry in experiment [8] and in experiment [9] was “inactive” each time.

As to `CCCCN1CCC(CNC(=O)c2c3n(c4ccccc24)CCCO3)CC1`, the Potency in experiment [1] is 8.33 µM (active); in experiment [2] it was 9.35 µM (active); in experiment [3] it was 14.8 µM (active); in [4], 13.2 µM (active). The Potency result in experiment [11], in experiment [12] and in experiment [13] was “inactive” each time. Also, the IC50 (viability decrease) result in experiment [7] is “inactive”.

For the molecule `COc1ccc(OC)c(-c2nnc3ccc(-c4ccc(OC)c(O[C@@H]5CCOC5)c4)nn23)c1`, the Potency is 16.6 µM (active) in [1]; 16.6 µM (active) in [2]; 11.8 µM (active) in [3]; 16.6 µM (active) in [4]; 20.9 µM (active) in [11]; 18.7 µM (active) in experiment [12]. For the same molecule, the values for the Potency in experiment [9] and in [10] were 4.61 µM (active) and 9.35 µM (active), respectively. Moreover, the IC50 (viability decrease) in experiment [7] was 5.9 µM (active).

As for `Nc1nc(Nc2ccc(S(N)(=O)=O)cc2)nn1C(=O)c1c(F)cccc1F`, the Potency is 8.33 µM (active) in [1]; 5.26 µM (active) in experiment [2]; 8.33 µM (active) in experiment [3]; 7.43 µM (active) in [4]; 4.18 µM (active) in experiment [5]; 18.7 µM (active) in experiment [10]. Also, the IC50 (viability decrease) in experiment [7] is 2.64 µM (active).

For `COc1cc2c(Oc3ccc(-c4cnc(Nc5ccc(F)cc5)n(C)c4=O)cc3F)ccnc2cc1OCCCN1CCOCC1`, the Potency in experiment [1] is 20.9 µM (active); in experiment [2], 20.9 µM (active); in experiment [3] it was 18.7 µM (active); in experiment [4], 11.8 µM (active); in experiment [11] it was 5.9 µM (active); in experiment [6] it was 11.8 µM (active). In [9], the Potency was 13.2 µM (active). Further, in [7], the IC50 (viability decrease) is 3.72 µM (active).

As for `O=C(C=Cc1c(C(=O)O)[nH]c2cc(Cl)cc(Cl)c12)Nc1ccccc1`, the Potency entry in [1], in experiment [2], in experiment [3], in experiment [4], in [5] and in [12] was “inactive” in each case. Also, the Potency result in experiment [9] and in experiment [10] was “inactive” in each case.

For the molecule `COc1cc2c(Oc3ccc4[nH]c(C)cc4c3F)ncnc2cc1OCCCN1CCCC1`, the Potency in experiment [1] was 23.5 µM (active); in experiment [2], 23.5 µM (active); in [3] it was 23.5 µM (active); in [4] it was 16.6 µM (active); in experiment [11] it was 2.35 µM (active); in [8], 23.1 µM (active). Also, in experiment [9], the Potency was 23.5 µM (active) and 18.4 µM (active). In experiment [7], the IC50 (viability decrease) was 16.6 µM (active). For the same molecule, the Potency entry in experiment [10] was “inactive”.

Turning to `O=C(C=Cc1cccc(S(=O)(=O)Nc2ccccc2)c1)NO`, the Potency in experiment [1] was 2.15 µM (active); in experiment [2] it was 2.7 µM (active); in experiment [3], 1.52 µM (active); in [4], 1.91 µM (active); in [11], 20.9 µM (active); in experiment [9], 10.8 µM (active). Moreover, the IC50 (viability decrease) in [7] was 4.69 µM (active).

For `CC(C)(O)CCc1ccc(OCc2cc(-c3cccc(OC(F)F)c3)c3ncccc3c2)cc1`, the Potency entry in experiment [1], in experiment [2], in experiment [3], in experiment [4] and in experiment [11] was “inactive” in each case.

For the molecule `Nc1ccc(C(=O)c2cc3c(ccc4ccccc43)[nH]2)cc1`, the Potency in [1] was 2.64 µM (active); in [2], 3.32 µM (active); in experiment [3], 1.87 µM (active); in experiment [4], 1.87 µM (active); in experiment [5] it was 2.09 µM (active); in experiment [9], 1.18 µM (active). Further, in [10], the Potency is 18.7 µM (active). The Potency entry in experiment [12] is “inactive”.

Turning to `CN(c1ncccc1CNc1nc(Nc2ccc3c(c2)CC(=O)N3)ncc1C(F)(F)F)S(C)(=O)=O`, the Potency was 11.8 µM (active) in [1]; 5.9 µM (active) in experiment [2]; 8.33 µM (active) in experiment [3]; 10.5 µM (active) in experiment [4]; 5.26 µM (active) in experiment [5]; 20.9 µM (active) in experiment [12]. The Potency was 5.17 µM (active) in experiment [8] and 11.8 µM (active) in experiment [10]. Moreover, the IC50 (viability decrease) in [7] was 2.96 µM (active).
